Hits are enriched below; roughly 3.1% of the tested compounds scored in any of these assays.
SARS 3CLpro inh: SARS-CoV 3CLpro protease inhibition; recombinant SARS-CoV 3CLpro, quenched FRET peptide cleavage; inhibition, % at 6 µM; hit rate 0.14% among 290,000; AID 1706; in the data active means inhibition above about 12%
GDH-TPI counter: GDH-TPI coupled enzyme inhibition counter-screen; GDH-TPI coupled enzyme counterscreen, NADH absorbance; inhibition, % at 4.8 µM; hit rate 1.2% among 360,000; in the data active means inhibition above about 30%;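 further: 0% = DMSO wells and 100% = wells lacking the enzyme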
FadD28 binding: M. tuberculosis FadD28 bisubstrate binding inhibition; hit rate 0.22% among 360,000; inhibition, % at 12.5 µM; FadD28 bisubstrate probe binding, fluorescence polarization; in the data active means inhibition above about 8.5%, passing the limit was not always enough
Mtb FBA inh: inhibitors of M. tuberculosis fructose-bisphosphate aldolase; inhibition, % at 1 µM; P9WQA3; hit rate 2.3% among 360,000; purified M. tuberculosis FBA, fluorescence read-out; in the data active means inhibition above about 27%;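 further: 0% = vehicle and 100% = reference inhibitor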
Target sequence (P9WQA3 whole entry, looked up): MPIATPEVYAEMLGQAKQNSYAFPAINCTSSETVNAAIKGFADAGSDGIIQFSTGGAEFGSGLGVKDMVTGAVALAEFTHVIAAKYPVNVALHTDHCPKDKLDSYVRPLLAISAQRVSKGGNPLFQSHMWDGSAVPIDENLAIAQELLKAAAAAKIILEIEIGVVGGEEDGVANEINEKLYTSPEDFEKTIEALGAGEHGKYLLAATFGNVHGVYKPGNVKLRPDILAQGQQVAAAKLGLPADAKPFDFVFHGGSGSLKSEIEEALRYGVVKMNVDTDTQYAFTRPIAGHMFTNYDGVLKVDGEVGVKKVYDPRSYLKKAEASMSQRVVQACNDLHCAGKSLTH
Mtb BioA inh: BioA (M. tuberculosis) enzyme inhibition; purified M. tuberculosis BioA enzyme, plate reader; inhibition, % at 9.99 µM; hit rate 0.096% among 360,000; AID 602481; in the data active means inhibition above about 40%
Active calls of the source: *.

What do the screens show for `CC1=CN2C(=NC(=O)CC2(C)C(=O)N(CC(=O)NC2CCCC2)Cc2ccc(Cl)cc2)C=C1` (stereo not given)?
SARS 3CLpro inh: 1; GDH-TPI counter: 0; FadD28 binding: -2; Mtb FBA inh: 117*; Mtb BioA inh: 8

What do the screens show for `COC(=O)c1ccc2c(c1)N(C)CCS2`?
SARS 3CLpro inh: -1; GDH-TPI counter: 19; FadD28 binding: -4; Mtb FBA inh: 8; Mtb BioA inh: -1

How did CCC(=O)c1ccc(OCC(=O)Nc2cccc(S(=O)(=O)N3CCCCCC3)c2)cc1 do in these assays?
GDH-TPI counter: 4; FadD28 binding: 13*; Mtb FBA inh: -3; Mtb BioA inh: 1

Results for C/C=C/c1ccc2c(c1)O[C@H](CN(C)C(=O)Cc1ccccc1)[C@@H](C)CN([C@@H](C)CO)S2(=O)=O ?
Mtb BioA inh: 2

Results for COc1cc(-c2cc(-c3ccc(O)cc3)nc(N)c2C#N)ccc1O ?
SARS 3CLpro inh: 5; GDH-TPI counter: 18; FadD28 binding: -7; Mtb FBA inh: 5

How did COc1ccc(/C=N/NC2=NS(=O)(=O)c3ccccc32)cc1OC(C)=O do in these assays?
SARS 3CLpro inh: 3; GDH-TPI counter: 32*; Mtb FBA inh: -1; Mtb BioA inh: -2

What do the screens show for `CCOc1ccccc1Nc1ncnc2ccccc12`?
SARS 3CLpro inh: 2; GDH-TPI counter: 7; FadD28 binding: -2; Mtb FBA inh: 189*; Mtb BioA inh: 1

What do the screens show for `O=C(C[C@H]1C[C@@H]2c3cc(NS(=O)(=O)c4ccc(F)cc4)ccc3O[C@@H]2[C@@H](CO)O1)N1CCCCC1`?
Mtb BioA inh: 2

How did CC1(C)CC(=O)C2=C(C1)c1c(ccc3ccccc13)NC2c1cc([N+](=O)[O-])cc([N+](=O)[O-])c1O (stereo not given) do in these assays?
SARS 3CLpro inh: 4; GDH-TPI counter: 9; FadD28 binding: 32*; Mtb FBA inh: -12

Results for O=C1/C(=C/C=C/c2ccco2)SC(=S)N1c1ccc(O)cc1 ?
SARS 3CLpro inh: 1; GDH-TPI counter: 2; FadD28 binding: 18*; Mtb FBA inh: 1

What do the screens show for `COc1ccc(C(=O)NCCCN2CCCC2=O)cc1`?
SARS 3CLpro inh: 2; GDH-TPI counter: 3; FadD28 binding: 1; Mtb FBA inh: 5; Mtb BioA inh: -2

What do the screens show for `COc1ccc(-n2c(=O)/c(=C\c3cccs3)s/c2=C(/C#N)C(=O)NCCN2CCOCC2)cc1`?
SARS 3CLpro inh: -1; GDH-TPI counter: 34*; FadD28 binding: 1; Mtb FBA inh: -5; Mtb BioA inh: -5

Results for CC(C)(C)OC(=O)NCCC(=O)N/N=C/c1ccc2nccnc2c1 ?
SARS 3CLpro inh: 3; GDH-TPI counter: 19; FadD28 binding: -2; Mtb FBA inh: 0; Mtb BioA inh: 1

How did Cc1ccc(NC(=S)/C(=C(\[O-])c2ccc(Cl)s2)[n+]2cccc(CO)c2)cc1C do in these assays?
SARS 3CLpro inh: -1; GDH-TPI counter: 2; FadD28 binding: -1; Mtb FBA inh: -7; Mtb BioA inh: 0

How did O=c1oc2c(CN3CCCCC3)c(O)ccc2c2c1CCCC2 do in these assays?
SARS 3CLpro inh: 0; GDH-TPI counter: 24; FadD28 binding: -1; Mtb FBA inh: active; Mtb BioA inh: 3

Results for Cc1cc(C)n2cc(CSc3nnc(N)s3)nc2n1 ?
SARS 3CLpro inh: 1; GDH-TPI counter: 6; FadD28 binding: -2; Mtb FBA inh: 5; Mtb BioA inh: 12

Results for Cc1c(O)c(CN2CCCCC2)cc2c3c(c(=O)oc12)CCC3 ?
SARS 3CLpro inh: 4; GDH-TPI counter: 22; FadD28 binding: -1; Mtb FBA inh: active; Mtb BioA inh: 1

What do the screens show for `c1ccc2c(c1)[nH]c1ccccc12`?
GDH-TPI counter: -8; FadD28 binding: -2; Mtb FBA inh: 0; Mtb BioA inh: 0

Results for N#Cc1ccc(CN2CCN(C(=O)c3cn(Cc4ccccc4)nc3-c3cccnc3)CC2)cc1 ?
GDH-TPI counter: 3; Mtb FBA inh: 1; Mtb BioA inh: 0

Results for O=C(/C=C\c1cccs1)c1c(O)ccc2ccc(=O)oc12 ?
SARS 3CLpro inh: 5; GDH-TPI counter: 36*; FadD28 binding: -4; Mtb FBA inh: -7; Mtb BioA inh: -1

How did COc1ccc(C2CC(=O)C3=C(C2)Nc2ccccc2NC3c2coc3ccccc3c2=O)cc1OC (stereo not given) do in these assays?
SARS 3CLpro inh: 6; GDH-TPI counter: 40*; FadD28 binding: 0; Mtb FBA inh: 2
